Data published in PubChem BioAssay (Tox21).
Several values for one entry are separate records, joined by “and”; a condition that tells them apart may be missing. Identical values can stand only once. Records with an inconclusive call do not appear. The source holds several records for some structures; these can differ, active in one and inactive in another. A number with no mark means an inactive call. Activity calls are given as the source filed them. Unless noted, the call rests on the fitted dose curve; in most records, active means well fitted curve in the direction sought with a large enough effect in the repeat runs; inconclusive means weak or mixed curves; inactive means no such curve, though single readings can be large; an effect the other way counts as inactive or inconclusive.

Target: Estrogen receptor (Homo sapiens) (UniProt P03372)
Experiment: qHTS assay to identify small molecule agonists of the estrogen receptor alpha (ER-alpha) signaling pathway (AID 743075; calls by dose curve;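 further: HEK293 GripTite cells with ER-alpha and UAS-driven beta-lactamase reporter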)
Details: HEK293 ER-alpha-UAS-bla, beta-lactamase FRET ratio, 18 h; series mostly up to 70.1 µM; activation: at the top concentration
On the % scale 0 is the no-effect control and ±100 the full control effect.

Estrogen receptor (Homo sapiens), sequence (P03372 whole entry, looked up): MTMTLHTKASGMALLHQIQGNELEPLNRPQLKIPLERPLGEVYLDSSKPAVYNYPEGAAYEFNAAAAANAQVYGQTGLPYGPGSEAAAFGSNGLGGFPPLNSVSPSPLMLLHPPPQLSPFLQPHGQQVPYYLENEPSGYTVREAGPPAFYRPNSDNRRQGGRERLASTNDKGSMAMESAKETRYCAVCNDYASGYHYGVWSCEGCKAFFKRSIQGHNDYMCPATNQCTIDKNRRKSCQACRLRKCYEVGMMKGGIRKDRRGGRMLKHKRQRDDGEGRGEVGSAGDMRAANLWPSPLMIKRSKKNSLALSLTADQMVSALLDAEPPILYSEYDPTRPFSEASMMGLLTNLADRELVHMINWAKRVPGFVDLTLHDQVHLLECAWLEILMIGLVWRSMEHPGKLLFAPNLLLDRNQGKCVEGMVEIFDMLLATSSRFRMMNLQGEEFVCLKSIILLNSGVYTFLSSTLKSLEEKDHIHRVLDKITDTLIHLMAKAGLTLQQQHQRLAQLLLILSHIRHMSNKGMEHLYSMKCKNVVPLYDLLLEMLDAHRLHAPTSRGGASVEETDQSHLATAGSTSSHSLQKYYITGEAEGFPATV

| SMILES | activation | Potency |
| --- | --- | --- |
| C[C@@H](O)[C@H]1C(=O)N2C(C(=O)O)=C(S[C@@H]3CN[C@H](CNS(N)(=O)=O)C3)[C@H](C)[C@H]12 | 6.97% |  |
| COc1ccc(C(=O)c2ccc(C)cc2)c(O)c1 |  | inactive |
| O=C(O)c1cc(C(=O)O)c(C(=O)O)cc1C(=O)O | 2.26% |  |
| OCCc1ccncc1 | -1.87% |  |
| CC(C)(C(=O)O)c1ccc(C(O)CCCN2CCC(C(O)(c3ccccc3)c3ccccc3)CC2)cc1 (centres undefined) | -2.36% |  |
| C1CCN(CN2CCCCC2)CC1 | -1.29% |  |
| CC1=CC(=C(c2ccc(N)cc2)c2ccc(N)cc2)C=CC1=N |  | inactive |
| CCCCCCCCCCCCSC#N | -2.14% |  |
| COc1cc(CNC(=O)CCCC/C=C/C(C)C)ccc1O |  | inactive |
| CC(=O)c1ccc(Cl)c(Cl)c1Cl | 0.991% |  |
| C=CCCC | 0.0376% [at 79.1 µM] |  |
| CC(C)CC(C)(C)C | -0.706% [at 79.1 µM] |  |
| O=C1OC(=O)C2CC=CCC12 (centres undefined) | -1.72% [at 79.1 µM] |  |
| SCCOCCOCCS | -2.42% |  |
| S=c1[nH][nH]c(=S)s1 | 0.782% |  |
| CC(C)(C)c1ccc(CCC=O)cc1 | -1.77% |  |
| Cc1nc2sccn2c(=O)c1CCN1CCC(=C(c2ccc(F)cc2)c2ccc(F)cc2)CC1 | -1.09% |  |
| O=C(O)c1ccccc1-n1cc(C(=O)O)c(=O)c2cc(Nc3c(F)cc(F)cc3Cl)c(Cl)cc21 | -2.14% |  |
| NC(=O)c1ccccc1 | -0.613% [at 79.1 µM] |  |
| Cc1ccc(NC(=O)c2ccc(CN3CCN(C)CC3)cc2)cc1Nc1nccc(-c2cccnc2)n1 | 3.14% |  |
| CCN(CCCCOC(=O)c1ccc(OC)c(OC)c1)C(C)Cc1ccc(OC)cc1 (centres undefined) | -0.848% [at 32.9 µM] |  |

Target: Estrogen receptor (Homo sapiens) (UniProt P03372)
Experiment: qHTS assay to identify small molecule agonists of the estrogen receptor alpha (ER-alpha) signaling pathway using the BG1 cell line (AID 743079); further: nearly all actives have a fitted effect of over 20% in size; further: potency means the concentration at half of the fitted maximal effect
Details: BG1Luc4E2 cells, ERE-luciferase agonist, 22 h; series mostly up to 70.3 µM; activation: at the top concentration

| SMILES | Potency | activation |
| --- | --- | --- |
| COc1ccc(C(=O)c2ccc(C)cc2)c(O)c1 | 13.3 µM (active) and 12.3 µM (active) |  |
| O=C(O)c1cc(C(=O)O)c(C(=O)O)cc1C(=O)O |  | -2.38% |
| OCCc1ccncc1 |  | -4.13% |
| CC(C)(C(=O)O)c1ccc(C(O)CCCN2CCC(C(O)(c3ccccc3)c3ccccc3)CC2)cc1 (centres undefined) |  | 1.36% |
| C1CCN(CN2CCCCC2)CC1 |  | 10.2% |
| CC1=CC(=C(c2ccc(N)cc2)c2ccc(N)cc2)C=CC1=N |  | 1.34% [at 8.47 µM] |
| CCCCCCCCCCCCSC#N |  | -32% |
| COc1cc(CNC(=O)CCCC/C=C/C(C)C)ccc1O |  | -28.7% |
| CC(=O)c1ccc(Cl)c(Cl)c1Cl |  | -11.2% |
| C=CCCC |  | 3.69% [at 95 µM] |
| CC(C)CC(C)(C)C |  | -6.94% [at 95 µM] |
| O=C1OC(=O)C2CC=CCC12 (centres undefined) |  | -7.24% [at 95 µM] |
| SCCOCCOCCS |  | 4.86% |
| S=c1[nH][nH]c(=S)s1 |  | -13.3% |
| CC(C)(C)c1ccc(CCC=O)cc1 |  | 11% |
| O=C(O)c1ccccc1-n1cc(C(=O)O)c(=O)c2cc(Nc3c(F)cc(F)cc3Cl)c(Cl)cc21 |  | -2.34% |
| NC(=O)c1ccccc1 |  | -6.67% [at 95 µM] |
| Cc1ccc(NC(=O)c2ccc(CN3CCN(C)CC3)cc2)cc1Nc1nccc(-c2cccnc2)n1 |  | -37.1% |
| CCN(CCCCOC(=O)c1ccc(OC)c(OC)c1)C(C)Cc1ccc(OC)cc1 (centres undefined) |  | -4.83% [at 32.5 µM] |

Tested on: not listed separately
Experiment: qHTS assay to identify small molecule antagonists of the estrogen receptor alpha (ER-alpha) signaling pathway using the BG1 cell line (AID 743080; calls by dose curve;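 further: BG1 cells stimulated with 17beta-estradiol alongside compound; nearly all actives have a fitted effect of over 25% in size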; further: potency means the concentration at half of the fitted maximal effect)
Details: BG1Luc4E2 ERE-luciferase antagonist mode, luminescence; series mostly up to 70.3 µM; activity change, negative = inhibition: at the top concentration
Method in brief: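 After 5 days in phenol-red-free 10% charcoal-stripped FBS medium, BG1-Luc-4E2 cells were seeded, left 24 h at 37 C, co-treated with compounds and 17beta-estradiol for 21.5 h, then assayed for viability and luciferase.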

| SMILES | activity change, negative = inhibition | Potency |
| --- | --- | --- |
| C[C@@H](O)[C@H]1C(=O)N2C(C(=O)O)=C(S[C@@H]3CN[C@H](CNS(N)(=O)=O)C3)[C@H](C)[C@H]12 | -13% |  |
| O=C(O)c1cc(C(=O)O)c(C(=O)O)cc1C(=O)O | -1.46% |  |
| OCCc1ccncc1 | 0.0536% |  |
| CC(C)(C(=O)O)c1ccc(C(O)CCCN2CCC(C(O)(c3ccccc3)c3ccccc3)CC2)cc1 (centres undefined) | -4.65% |  |
| C1CCN(CN2CCCCC2)CC1 | -4.54% |  |
| CC1=CC(=C(c2ccc(N)cc2)c2ccc(N)cc2)C=CC1=N | -25% [at 8.47 µM] |  |
| CCCCCCCCCCCCSC#N | 11.2% |  |
| COc1cc(CNC(=O)CCCC/C=C/C(C)C)ccc1O | -2.37% |  |
| CC(C)C[C@H](NC(=O)[C@H](Cc1ccccc1)NC(=O)c1cnccn1)B(O)O |  | 66.8 nM (active) and 53.1 nM (active) |
| CC(=O)c1ccc(Cl)c(Cl)c1Cl | -0.609% |  |
| C=CCCC | 2.44% [at 95 µM] |  |
| CC(C)CC(C)(C)C | -0.802% [at 95 µM] |  |
| O=C1OC(=O)C2CC=CCC12 (centres undefined) | 0.581% [at 95 µM] |  |
| SCCOCCOCCS | -0.52% |  |
| S=c1[nH][nH]c(=S)s1 | -0.932% |  |
| Cc1nc2sccn2c(=O)c1CCN1CCC(=C(c2ccc(F)cc2)c2ccc(F)cc2)CC1 |  | 29.8 µM (active) |
| O=C(O)c1ccccc1-n1cc(C(=O)O)c(=O)c2cc(Nc3c(F)cc(F)cc3Cl)c(Cl)cc21 | 13.6% |  |
| NC(=O)c1ccccc1 | -8.78% [at 95 µM] |  |
| CCN(CCCCOC(=O)c1ccc(OC)c(OC)c1)C(C)Cc1ccc(OC)cc1 (centres undefined) | 12.3% [at 32.5 µM] |  |

Tested on: not listed separately
Experiment: qHTS assay to identify small molecule antagonists of the estrogen receptor alpha (ER-alpha) signaling pathway using the BG1 cell line - cell viability counter screen (AID 743081);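 further: compound given together with 17beta-estradiol as the ER stimulus; nearly all actives have a fitted effect of over 45% in size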; further: potency means the concentration at half of the fitted maximal effect
Details: BG1Luc4E2 viability, CellTiter-Fluor, 22 h; series mostly up to 70.3 µM; activity change, negative = cytotoxicity: at the top concentration

| SMILES | activity change, negative = cytotoxicity | Potency |
| --- | --- | --- |
| C=CC(C)(O)CC/C=C(/C)CCC=C(C)C (centres undefined) | 2.02% |  |
| CC/C=C/CCO | -2.87% [at 95 µM] |  |
| C[C@@H](O)[C@H]1C(=O)N2C(C(=O)O)=C(S[C@@H]3CN[C@H](CNS(N)(=O)=O)C3)[C@H](C)[C@H]12 | -3.5% |  |
| Cc1c(-c2cccnc2)c2ccccc2n1CCCCC(=O)O | -6.78% |  |
| COc1ccc(C(=O)c2ccc(C)cc2)c(O)c1 |  | inactive |
| O=C(O)c1cc(C(=O)O)c(C(=O)O)cc1C(=O)O | -0.246% |  |
| OCCc1ccncc1 | -0.84% |  |
| C1CCN(CN2CCCCC2)CC1 | -0.0884% |  |
| O=C1c2ccccc2C(=O)c2c1ccc(O)c2O | -0.0539% |  |
| CC1=CC(=C(c2ccc(N)cc2)c2ccc(N)cc2)C=CC1=N | -20.8% [at 8.47 µM] | 11.9 µM (active) |
| O=[N+]([O-])c1ccc(Cl)cc1Cl | -7.36% |  |
| CCCCCCCCCCCCSC#N | -3.56% |  |
| COc1cc(CNC(=O)CCCC/C=C/C(C)C)ccc1O |  | inactive |
| C/C=C1\[C@H]2C=C(C)C[C@]1(N)c1ccc(=O)[nH]c1C2 | 11.3% |  |
| Cc1cc(SC2=C(O)C[C@@](CCc3ccc(N)cc3)(C(C)C)OC2=O)c(C(C)(C)C)cc1CO | -3.02% |  |
| O=C(OC1C[C@H]2CC[C@@H](C1)[N+]21CCCC1)C(O)(c1ccccc1)c1ccccc1 (some centres undefined) | 4.28% |  |
| CC(C)C[C@H](NC(=O)[C@H](Cc1ccccc1)NC(=O)c1cnccn1)B(O)O |  | 1.06 µM (active) and 668 nM (active) |

| SMILES | activity change, negative = cytotoxicity | Potency |
| --- | --- | --- |
| CCOCCn1c(N2CCCN(C)CC2)nc2ccccc21 | -1.21% |  |
| CC/C=C\CCO | 5.42% |  |
| CC(=O)c1ccc(Cl)c(Cl)c1Cl | 3.32% |  |
| C=CCCC | -7.46% [at 95 µM] |  |
| CC(=O)Nc1ccccc1O | 0.144% |  |
| O=C(O)CNc1ccccc1 | -0.171% |  |
| CC(C)CC(C)(C)C | -1.33% [at 95 µM] |  |
| O=C1OC(=O)C2CC=CCC12 (centres undefined) | 1.95% [at 95 µM] |  |
| SCCOCCOCCS | 4.23% |  |
| S=c1[nH][nH]c(=S)s1 | 4.71% |  |
| CC(C)(C)c1ccc(CCC=O)cc1 | -0.985% |  |
| Cc1nc2sccn2c(=O)c1CCN1CCC(=C(c2ccc(F)cc2)c2ccc(F)cc2)CC1 | -12.2% |  |
| O=C(O)c1ccccc1-n1cc(C(=O)O)c(=O)c2cc(Nc3c(F)cc(F)cc3Cl)c(Cl)cc21 | -4.18% |  |
| O=C(O)COCC(=O)O | 28.1% [at 95 µM] |  |
| NC(=O)c1ccccc1 | 0.174% [at 95 µM] |  |
| CCC(C)C1N=C(C)C(C)S1 (centres undefined) | -3.37% |  |
| CCN(CCCCOC(=O)c1ccc(OC)c(OC)c1)C(C)Cc1ccc(OC)cc1 (centres undefined) | -11.3% [at 32.5 µM] |  |
